Sampled rows, rich in hits. Any-hit rate of the full collection: about 1.8%.
Six1-Eya2 blk = qHTS Assay for Inhibitors of the Six1/Eya2 Interaction; 360,000 tested, 0.56% active; Homeobox protein SIX1 (Homo sapiens) + Protein phosphatase EYA2 (Homo sapiens), …; AlphaScreen GST-Six1/His-Eya2 binding, biochemical; active compounds read low; activity change, % (test concentration not listed); AID 651725, 2012
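Homogeneous AlphaScreen proximity assay pairing GST-Six1 with His-tagged Eya2 (added as 5X mix: 250 nM and 500 nM) in 50 mM Tris pH 8.0, 300 mM NaCl, 1 mM TCEP. Glutathione donor and nickel acceptor beads; 1 h, 37 °C, dark.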
PI5P4K alpha inh = qHTS for Inhibitors of phosphatidylinositol 5-phosphate 4-kinase (PI5P4K) | 330,000 tested, 1.2% active | AID 652105, 2013 | max response, % | Phosphatidylinositol 5-phosphate 4-kinase type-2 alpha (Homo sapiens), P48426 | PI5P4Kalpha enzyme, ADP-Glo luminescence, 60 min; active compounds read low; active = max response of -50% or lower; inconclusive = between -30% and -50%; inactive = -30% or higher; also: value at the top dose of about 77 µM
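Luminescence from ADP-Glo served as readout of PI5P4Kalpha activity in a qHTS format. Reaction: enzyme, substrate, compound, ATP at 5 microM final, 60 min at RT.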
CtBP-E1A inh = qHTS Assay for Inhibitors of the CtBP/E1A Interaction | AlphaScreen GST-E1A/His-CtBP binding, 1536-well; active compounds read low | activity change, % (test concentration not listed) | 340,000 tested, 0.49% active | AID 651724, 2012
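AlphaScreen with 125 nM GST-E1A and 125 nM His-CtBP (5X stocks) in Tris pH 8.0, 300 mM NaCl, BSA, Tween 20, TCEP. Compounds preincubated 2 h at 37 deg C, then glutathione donor/nickel acceptor beads added for 1 h at 37 deg C in dark.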
PI4K2A inh = qHTS for small molecular inhibitors of PI4K2A; activity change, negative = inhibition, % at 76.9 µM; purified PI4K2A, ADP-Glo luminescence, 1 h; active compounds read low; 420,000 tested, 0.13% active; in the data active = activity change below about -50%; inconclusive = mostly about -30% to -49%
Target sequence (Q9BTU6 whole entry, looked up): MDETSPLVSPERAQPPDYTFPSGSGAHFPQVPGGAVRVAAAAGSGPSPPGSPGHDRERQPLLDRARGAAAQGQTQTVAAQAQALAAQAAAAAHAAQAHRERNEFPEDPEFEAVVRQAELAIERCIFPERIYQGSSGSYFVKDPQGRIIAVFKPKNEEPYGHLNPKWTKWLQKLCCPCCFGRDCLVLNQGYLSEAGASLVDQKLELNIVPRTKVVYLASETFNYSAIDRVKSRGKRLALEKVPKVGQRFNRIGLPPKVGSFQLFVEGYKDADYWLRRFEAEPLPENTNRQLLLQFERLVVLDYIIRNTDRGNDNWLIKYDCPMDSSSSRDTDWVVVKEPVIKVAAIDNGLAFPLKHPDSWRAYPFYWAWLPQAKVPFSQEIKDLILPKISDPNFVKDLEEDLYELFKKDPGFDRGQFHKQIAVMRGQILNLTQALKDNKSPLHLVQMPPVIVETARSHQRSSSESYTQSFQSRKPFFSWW
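ADP-Glo luminescence measured ADP generated by PI4K2A enzyme (4 ug/mL before mixing) with 1.2 mM PI substrate (pre-mix) and 300 microM ATP (pre-mix). Tris pH7.5 buffer with MgCl2, Triton X-100; 1 h reaction at ambient temperature.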
pAkt inh = HTS Assay for Inhibitors of Akt Phophorylation: Primary Screen | 360,000 tested, 0.32% active | Neuro2A IGF-stimulated pAkt S473 HTRF, 20 min; active compounds read low | activity change, % for hits at 50 µM | AID 651550, 2012; in the data active = activity change below about -80%; inconclusive = mostly about -51% to -80%
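Neuro2A cells in DMEM with 0.5% FBS, overnight at 37 deg C, given compound at single 50 µM final, then IGF (6 nM final) for 20 min at 37 deg C. Lysed; phospho-Akt Ser473 by HTRF after 24 h, 665/615 ratio.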
Of the large screens only hits and unclear results are named; the others gave an inactive call. Rule as the data show it, unless noted: active = activity change below about -65%; inconclusive = mostly about -30% to -63%; inactive = weaker than that.

CCCn1c(N)c(N(CCOC)C(=O)c2cc(Cl)nc3ccccc23)c(=O)[nH]c1=O	none
NC1=NC(=O)/C(=C/c2ccc(Br)cc2)S1	none (no result: CtBP-E1A inh)
CC1CCN(C2=C(NS(=O)(=O)c3ccccc3)C(=O)c3ccccc3C2=O)CC1	Six1-Eya2 blk -72, CtBP-E1A inh -85
COC(=O)c1sccc1-c1ccc(C(=O)Nc2ccccc2)o1	pAkt inh -128%
CN(C)c1ccc(N=C/C=C2\N(C)c3ccccc3C2(C)C)cc1	Six1-Eya2 blk -66, CtBP-E1A inh inconclusive
C/C(=N\NC(=O)Cc1cccn1C)c1ccc2ccccc2c1	none
Cc1ccccc1S(=O)(=O)NC1=NCCCCC1	none
Cc1ccc(S(=O)(=O)CCc2nc3ccccc3s2)cc1C	none (no result: pAkt inh)
COc1ccccc1/C=C\C(=O)NCC(=O)N/N=C/c1ccc(O)cc1O	Six1-Eya2 blk -80, PI5P4K alpha inh inconclusive, CtBP-E1A inh -74
COc1ccc(C(=O)N/N=C(\C)c2ccccn2)cc1OC	Six1-Eya2 blk -89, CtBP-E1A inh -93
Cc1ccc(C)n1-c1ccc(C(=O)NN)cc1	PI5P4K alpha inh inconclusive, PI4K2A inh -82
COc1ccc(CC(=O)Nc2ccc(C(=O)Nc3nccs3)cc2)cc1OC	Six1-Eya2 blk -81.3, CtBP-E1A inh -74.4
CN(C)c1ccc(C=C2SC(=S)NC2=O)cc1	none
COc1cc2[nH]c(=S)n(CC3CCCO3)c(=O)c2cc1OC (configuration not stated)	none (no result: PI5P4K alpha inh, pAkt inh)
NC(=S)N=Nc1c(O)cc(O)c2[nH]c(=O)ccc12	Six1-Eya2 blk -84.5, PI5P4K alpha inh -72.4, PI4K2A inh inconclusive
COC(=O)c1cccc(/C=N/NC(N)=S)c1O	Six1-Eya2 blk -66 (no result: CtBP-E1A inh)
Cc1ccc(NS(=O)(=O)c2c(C)nc3sccn3c2=O)c(C)c1	none
CC1=NN(c2ccccc2)C(=O)C1=Cc1ccccc1	PI4K2A inh -57
CC(=O)c1cccc(NC(=S)Nc2ccc(F)cc2)c1	none (no result: CtBP-E1A inh)
CSc1nnc(C)c(/C=C/Nc2ccc(F)cc2)n1	Six1-Eya2 blk inconclusive, CtBP-E1A inh inconclusive
C=CCNC(=S)Nc1ccc(Cl)c(S(=O)(=O)N2CCOCC2)c1	none
O=C(Cn1c(=O)oc2ccccc21)Nc1n[nH]c(=S)s1	PI5P4K alpha inh -79
Nn1cnnc1N/N=C/c1ccc(F)cc1	PI4K2A inh inconclusive (no result: CtBP-E1A inh)
CCOc1ccc(C=NN2CCCCCC2)cc1OCC	none
COc1ccc(-c2nc(-c3cccs3)c(-c3cccs3)[nH]2)cc1OC	Six1-Eya2 blk inconclusive, CtBP-E1A inh -73
CN(C)S(=O)(=O)c1ccc(-c2csc(N/N=C/c3ccc(O)cc3)n2)cc1	PI5P4K alpha inh -63.3
Cc1ccc(S(=O)(=O)NNC(=O)C(=O)NNc2ccccn2)cc1	Six1-Eya2 blk -88.2, CtBP-E1A inh -92.6
COC(=O)c1cccc(NC(=O)/C=C/c2ccc([N+](=O)[O-])cc2)c1	none
COC(=O)C(Cc1ccc(O)cc1)NC(=O)c1ccccc1 (configuration not stated)	none (no result: PI5P4K alpha inh)
COc1ccc(-c2nc(C)ncc2N=Nc2ccccc2)cc1	Six1-Eya2 blk inconclusive, CtBP-E1A inh inconclusive, pAkt inh -114%
COC1=CC(=NCl)C=CC1=NCl	Six1-Eya2 blk inconclusive, PI5P4K alpha inh -61.9, PI4K2A inh inconclusive
O=C(CCC(=O)c1cccs1)NNC(=O)c1ccccc1O	PI5P4K alpha inh -51.6
O=C(/C=C/c1ccc([N+](=O)[O-])cc1)NC1CC2CCC1C2 (configuration not stated)	PI5P4K alpha inh -52
CCOC(=O)c1cc(-c2ccccc2)sc1NC(=O)CN1C(=O)c2ccccc2C1=O	none
CCOC(=O)c1cnn(-c2ccccn2)c1N	none
CCOc1ccc(N(C)c2ccc(/C=C3/SC(=S)NC3=O)cc2)cc1	PI5P4K alpha inh -55
